# Laboratory results taken from PubChem BioAssay (NCI).
# This is part of a sample that, as a whole, favours compounds with a hit. Of some 83,000 tested, about 20% had one in any assay.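 Single-dose data. Exposure time 48 hours. Values below 10 considered active.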 Unmarked numbers belong to inactive results. The source made the active and inactive calls.
# Columns and labels:
# Test in all cases: NCI-60 one-dose screen, 48 h (100 = growth as untreated, 0 = no growth, -100 = all killed)
# Settings in all cases: 10 µM unless noted
# [1] = system: SK-MEL-2 melanoma
# [2] = system: EKVX NSCLC
# [3] = system: SN12C renal
# [4] = system: UO-31 renal
# [5] = system: TK-10 renal
# [6] = system: ACHN renal
# [7] = system: CAKI-1 renal
# [8] = system: A498 renal
# [9] = system: CCRF-CEM leukemia
# [10] = system: MOLT-4 leukemia
SMILES,growth [1],growth [2],growth [3],growth [4],growth [5],growth [6],growth [7],growth [8],growth [9],growth [10]
O=C(Cn1nnc2ccccc21)Nc1ccc(-c2nc3ccccc3s2)cc1,101%,78.2%,101%,86.5%,94.8%,110%,85.5%,85.1%,69.7%,61.6%
O=C1CCC(C(=O)NN(c2ccccc2)c2ccccc2)N1 (stereo not given),105%,102%,97.8%,85.5%,82.8%,103%,78%,103%,22%,50%
Cc1cccc(N2CCN(C(=S)c3ccc4c(c3)OCO4)CC2)c1,9.2% (active),47.1%,40%,25.6%,36.5%,43.1%,15.1%,11.7%,16.5%,22%
C=C1C(=O)O[C@H]2[C@H]1CC/C(COC(=O)NCc1ccc(Cn3c(=O)sn(-c4ccc(OC)cc4)c3=O)cc1)=C\CC[C@@]1(C)O[C@@H]21,68.1%,97.1%,65.2%,-14.6% (active),1.08% (active),-8.56% (active),55.9%,89.2%,-34.7% (active),-12.2% (active)
O=C1/C(=C/c2ccc(Br)cc2)COc2ccc(O)c(O)c21,47.2%,23.2%,-41.1% (active),-99.2% (active),4.99% (active),-84.2% (active),-36% (active),98.9%,-6.17% (active),-9.5% (active)
O=C(/C=C/c1ccc(Br)cc1)c1ccc(-n2cc(CN3CCN(c4cc5c(cc4F)c(=O)c(C(=O)O)cn5C4CC4)CC3)nn2)cc1,97.2%,90.7%,44.9%,65.7%,91.4%,93.7%,64.4%,57.4%,56.3%,67.7%
O=C1c2cccnc2C(=O)c2c1c(C(=O)OCCCN1CCCCC1)c1ccccn21,-47.3% (active),-15.6% (active),-57.6% (active),-19.5% (active),-11.1% (active),-55.2% (active),-24% (active),11.1%,-17% (active),-7.64% (active)
COc1ccc(Nc2ncccc2NC(=O)c2cn(Cc3cccc(Oc4ccccc4)c3)nn2)cc1OC,95.1%,68%,81.1%,54.4%,96.5%,93.9%,82%,69.6%,74.7%,48.1%
CC(=O)N(Cc1ccccc1)c1nc2ccc(O)c(CN(C)C)c2s1,108%,89%,99.2%,77%,99.6%,96.8%,82.8%,66%,106%,112%
N#Cc1c(Nc2ccc(F)cc2)n[nH]c1-c1cccs1,117%,92.6%,89.5%,74.1%,135%,88.4%,88.9%,103%,100%,103%
COc1cccc2c(N=NC(=O)c3ccc(S(N)(=O)=O)cc3)c(O)[nH]c12,112%,98.4%,98.3%,76.7%,108%,105%,93.6%,94.8%,112%,109%
COc1ccc2cc(-c3cnc4nonc4n3)ccc2c1,52.7%,16.1%,38.7%,37.7%,54.5%,50.8%,29.7%,60.8%,8.1% (active),6.87% (active)
Cc1ccc(N=Nc2c(N)nn(-c3ccccc3)c2N)cc1,41.2%,29.9%,45.4%,45.1%,43.6%,47.6%,-2.05% (active),49.9%,8.89% (active),23.5%
COc1ccc2c(c1)c(-c1nonc1-c1cn(C)c3ccc(OC)cc13)cn2C,41.8%,47.4%,43.8%,49%,71.2%,51.7%,31.9%,18.4%,26.6%,25.4%
COc1ccc2c(c1)c(-c1ccc(-c3cn(C)c4ccc(OC)cc34)[nH]1)cn2C,45.3%,-4.9% (active),31.7%,-47.3% (active),35.7%,-44.6% (active),25.6%,71.8%,-5.64% (active),27.7%
CCn1cc(CNc2ccc(C(=O)Nc3cc4cc(OC)c(OC)cc4c(C)n3)cc2)c(C)n1,11.5%,59.7%,67%,22.4%,49%,36.1%,30.1%,93.6%,11.8%,9.9% (active)
O=C(NCc1ccc2c(c1)OCO2)NCC1CCCC(CNC(=O)NCc2ccc3c(c2)OCO3)C1 (stereo not given),109%,106%,102%,95.7%,101%,105%,89.6%,95.3%,85.1%,92.9%
Cc1ccc(C)c(-n2c(-c3ccc(Br)cc3)csc2=NC(=O)c2ccccc2F)c1,101%,76.1%,85.8%,108%,116%,52.9%,76.1%,80.7%,43.4%,30.5%
O=C1OCC2=C1C(c1cccc(C(F)(F)F)c1)c1cc3c(cc1N2CCO)OCO3 (stereo not given),24%,49.7%,46.8%,47.3%,60.8%,42.8%,26.8%,20.9%,7.82% (active),20%
O=C(CCCCCCN1CC(=O)N2[C@@H](c3ccc(Cl)cc3)c3[nH]c4ccccc4c3C[C@H]2C1=O)NO,80.7%,85.6%,65.7%,59.7%,110%,78.8%,60.9%,67.2%,18.7%,32.3%
Nc1c(C(=O)O)cc(Cl)cc1[N+](=O)[O-],110%,103%,93.9%,79.3%,118%,96.5%,111%,100%,78.6%,94.2%
COc1cc(Nc2c3ccc(Cl)cc3nc3ccc(OC)cc23)c2ncccc2c1,78.6%,39.2%,52.5%,26.9%,44.7%,31.2%,32.2%,62.4%,26.9%,39.3%
CCOc1ccc(/C=N\N=C\c2ccc(OCC)cc2)cc1,39.3%,103%,80.4%,79%,86.8%,9.41% (active),46.3%,108%,118%,81%
CCN(CC)c1ccc(N2C(=O)/C(=C/c3cccs3)SC2=S)cc1,110%,92.2%,91.5%,73.3%,92.9%,94.3%,89.7%,71.1%,83%,97.9%
C[C@H]1[C@H](C)CC[C@]2(C(=O)O)CC[C@]3(C)C(=CC[C@@H]4[C@@]5(C)C[C@@H](Cc6cn([C@@H]7O[C@H](CO)[C@@H](O)[C@H](O)[C@H]7O)nn6)[C@H](O)C(C)(C)[C@@H]5CC[C@]43C)[C@H]12,99.9%,96.8%,97.1%,91.8%,89.2%,99.2%,97.2%,80.7%,99.3%,94.2%
COc1ccc(Cn2cc(C(=O)N=Nc3c(O)[nH]c4c(Cl)cccc34)nn2)cc1,93.2%,102%,95.8%,93.5%,106%,111%,94.4%,93.8%,106%,84.8%
O=C1NC(=O)c2c1c1c3ccccc3[nH]c1c1oc3cc(Br)ccc3c21,96.9%,69.9%,78.7%,36.9%,126%,55.2%,38.7%,26.5%,50.9%,40.4%
